NTR1 ag: agonists of human neurotensin receptor NTR1 | hit rate 0.17% among 330,000 | P30989 | NTR1-U2OS beta-arrestin-GFP spot imaging, agonist mode | activation, % at 20 µM;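 active = activation at or above 40% of the spot to cytoplasm intensity ratio, with at least 20 cells analyzed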;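 also: 0% = DMSO without peptide and 100% = 100 nM NTR1 peptide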
GRK2 aptamer HTS: inhibitors of human GRK2 displacing RNA aptamer | P25098 | bead flow cytometry, FAM-aptamer displacement from GRK2 | inhibition of aptamer binding, % at 10 µM | hit rate 0.59% among 330,000 | AID 488847;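 active = inhibition of aptamer binding above 40%, roughly 3 SD of noise, on plates passing a quality check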;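 also: median bead fluorescence of bound FAM aptamer so fluorescent compounds give negative values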
Target sequence (P25098 whole entry, looked up): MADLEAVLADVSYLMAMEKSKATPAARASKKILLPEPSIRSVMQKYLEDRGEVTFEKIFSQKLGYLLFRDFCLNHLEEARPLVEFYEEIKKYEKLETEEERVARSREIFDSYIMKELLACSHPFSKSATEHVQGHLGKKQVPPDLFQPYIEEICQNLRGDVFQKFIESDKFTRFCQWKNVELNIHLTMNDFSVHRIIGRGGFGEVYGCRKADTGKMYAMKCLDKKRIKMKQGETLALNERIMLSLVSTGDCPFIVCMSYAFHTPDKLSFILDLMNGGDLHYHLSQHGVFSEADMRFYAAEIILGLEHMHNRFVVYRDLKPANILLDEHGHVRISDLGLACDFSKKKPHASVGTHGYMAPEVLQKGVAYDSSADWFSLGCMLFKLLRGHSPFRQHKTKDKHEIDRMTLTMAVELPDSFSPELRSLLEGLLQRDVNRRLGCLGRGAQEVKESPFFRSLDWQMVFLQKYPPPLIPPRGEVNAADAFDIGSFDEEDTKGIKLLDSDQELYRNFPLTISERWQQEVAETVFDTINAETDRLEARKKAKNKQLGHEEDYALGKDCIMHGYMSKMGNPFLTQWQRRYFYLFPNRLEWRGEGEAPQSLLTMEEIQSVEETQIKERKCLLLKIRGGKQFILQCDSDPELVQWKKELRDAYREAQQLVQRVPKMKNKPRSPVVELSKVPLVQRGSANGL
beta cell repl: MIN6 beta-cell proliferation induction; MIN6 cells proliferation, ATPlite luminescence, 48 h; cells starved in 0.2% serum; 100% = growth in 10% serum; proliferation, % at 10 µM; hit rate 0.29% among 330,000;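 active = compounds whose signal lies at least 3.5 SD above the mean of all wells on their plate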;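 also: 0% = DMSO-treated cells in low-serum medium and 100% = 10% serum control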
Platelet DG rel: platelet dense granule release activity; hit rate 0.22% among 300,000; inhibition, %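 (compounds screened at 7.5 µM in platelet-rich plasma)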; human platelet-rich plasma, SFLLRN dense granule ATP release, luminescence; AID 1663;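 active = mean replicate score, as percent of positive control, at or above 50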
The depositor's hits bear a star; · = no result given. A selection: hits, their analogues and other compounds. The true share with any hit is near 1.2%.

SMILES	NTR1 ag	GRK2 aptamer HTS	beta cell repl	Platelet DG rel
O=C(O)c1ccc(-c2noc(-c3ccccc3F)n2)cc1	0	·	-3	69*
COc1ccc(C(=O)Nc2ccccc2C(=O)N/N=C/c2ccco2)cc1	2	1	-5	78*
CCOc1ccc(CCNC(=O)c2ccc(C)c(NC3=NC4CS(=O)(=O)CC4S3)c2)cc1 (configuration not stated)	1	3	1	16
CCC1CCCCN1C(=O)c1ccc(OC)c(OC2CCN(C(C)C)CC2)c1 (configuration not stated)	0	1	-2	1
COc1ccc(C2NC(=O)c3n[nH]c(C)c32)c(OC)c1 (configuration not stated)	4	12	-3	62*
COc1ccc(N=c2oc3ccccc3cc2C(=O)Nc2ccccn2)cc1OC	10	72*	-3	3
NS(=O)(=O)c1ccc(NC(=S)N2CCN(c3cccc(Cl)c3)CC2)cc1	-2	0	3	-6
Fc1ccc2cnc(-c3ccccc3F)cc2c1	-1	3	-2	·
Cc1ccc(O)c(N=Nc2ccccc2)n1	-1	0	-7	77*
COc1ccc(Br)cc1CNC(=O)c1ccc2c(c1)N(C)CCS2	-2	0	-4	97*
O=C(Nc1ccc2c(c1)OCO2)C1CC(=O)N(c2ccc3c(c2)OCCO3)C1 (configuration not stated)	0	1	0	2
CC(=O)c1cccc(NC(=O)/C=C/c2ccc(S(=O)(=O)N3CCOCC3)cc2)c1	4	96*	-3	·
Cc1ccc(C(=O)/C=C/Nc2ccccn2)cc1	7	2	-3	64*
COc1cc2c(cc1OC)n(CC(=O)NC1CCCCCC1)n1c(C)cc(=O)nc21	1	0	1	21
CCOC(=O)c1nc2sc3c(c2c(=O)[nH]1)CCCC3	8	2	3	60*
CCN1C(=O)C(=O)N(CC(=O)NC(C)CCc2ccccc2)C1=O (configuration not stated)	1	0	2	·
Cc1c(O)ccc(/C=N/Nc2ncccc2[N+](=O)[O-])c1O	2	0	-3	63*
COc1ccc(NC(=O)c2cnn(-c3ccccc3)c2C)cc1	1	·	-3	59*
COc1ccc(/C=N/Nc2ccc(C(=O)O)cc2)cc1Br	1	0	1	68*
NC(=O)c1ccsc1NC(=O)c1ccc([N+](=O)[O-])o1	5	2	-6	·
CCN(c1ccccc1)S(=O)(=O)c1ccc(Cl)c(NC(=O)CN(C)C2CCN(C)CC2)c1	0	3	-3	18
Cc1ccc(S(=O)(=O)/N=C(\c2ccc(F)cc2)n2c(C)nc3ccccc32)cc1	1	0	-1	52*
COC(=O)C1=C(O)/C(=C\c2ccc(CNS(=O)(=O)c3ccccc3)o2)N=C1C	0	72*	0	1
CC/C(C)=N\N=C\c1c(O)n(CC)c2cc(C3=NNC(=O)CC3)ccc12	1	2	-1	75*
CNc1ncc(C(=O)c2ccc(F)cc2)s1	0	0	10*	-5
SMILES	NTR1 ag	GRK2 aptamer HTS	beta cell repl	Platelet DG rel
Cc1ccc(C2OC34CCCCCC3C(C#N)(C(=N)O4)C2(C#N)C#N)cc1 (configuration not stated)	4	2	9.0*	-4
O=C(Nc1ccc([N+](=O)[O-])cc1Cl)c1cc(Cl)ccc1O	5	0	-8	·
Cc1cc(N2CCOCC2)n2nc(C)c(-c3ccccc3)c2n1	1	2	-1	·
O=C(COc1cc2oc(=O)c3c(c2cc1Cl)CCC3)NCCN1CCOCC1	0	0	-3	9
Cc1ccc(-n2nc3c(=O)n(CC(=O)NCCc4ccccc4C)nc(C)c3c2C)cc1	5	2	-7	-13
NC(=O)CSc1n[nH]c(=O)n1CCc1ccccc1	-1	0	-4	3
CCNC(=O)CN(c1ccc(Oc2ccccc2)cc1)S(=O)(=O)c1ccccc1	2	0	2	10
Cc1ccc(-c2noc(-c3ccccc3F)n2)cc1	4	0	-1	11
COc1ccc(CN2C(=O)C(CC(C)C)Nc3ncnc(N4CCCCC4)c32)cc1 (configuration not stated)	2	1	2	9
COc1ccc(N=CC2=C(O)c3ccccc3C2=O)cc1	-1	0	-3	59*
Cc1ccc(/C=C/c2onc(C)c2S(=O)(=O)N2CCC(C(=O)N3CCCCC3)CC2)cc1	0	0	-6	-1
CCOc1ccc(/C=N/NC(=O)c2ccoc2C)cc1OC	2	0	-2	50*
Cc1ccccc1-c1ccccc1CN1[C@@H](C(C)C)COCCS1(=O)=O	10	3	·	·
Cc1ccsc1/C=C1\CCc2ccccc2C1=O	0	2	-5	64*
Cc1ccc(C)n1-c1cccc(C(=O)O)c1	6	96*	-3	0
COc1ccc(CNC(=O)c2cccc(S(=O)(=O)N3CCN(c4ccc(F)cc4)CC3)c2)cc1	1	·	0	·
C=CC[C@H](CC(=O)N[C@H](CO)Cc1ccccc1)C(=O)N[C@@H](COC(=O)[C@H](CC=C)CC(=O)OC(C)(C)C)Cc1c[nH]c2ccccc12	14	0	-6	·
COc1ccccc1NC(=O)Nc1nn(C)c2cccc(N(C)C)c12	13	1	-3	-5
Cc1ccc(/C=C/C(=O)O)cc1S(=O)(=O)N1CCCCC1	1	0	-3	65*
Oc1c(Cl)cc(Cl)cc1C=Nc1cc(C(F)(F)F)ccc1N1CCc2ccccc2C1	11	0	-5	13
Cc1cc(S(=O)(=O)Nc2ccc(C(=O)NCC(c3ccco3)N(C)C)cc2)ccc1F (configuration not stated)	0	5	5	13
COc1ccc(N2CCN(S(=O)(=O)c3c(C)nc4sccn4c3=O)CC2)cc1	1	0	-1	95*
COc1ccc(CNC(=O)CN2C(=O)NC(c3ccccc3)(c3ccccc3)C2=O)cc1	-1	0	-6	·
COc1ccc(/C=C\C(=O)NCC(=O)N/N=C/c2cccc(OC)c2O)cc1	15	0	-6	-1
COc1ccccc1N(CC(O)CN1CCCC1)S(=O)(=O)c1ccccc1 (configuration not stated)	0	2	0	-11
CCOC(=O)C1=C(C)NC(=O)NC1	0	2	-3	60*
O=c1cc(-c2ccc([N+](=O)[O-])cc2)nc2cc(-c3ccc(Cl)cc3)[nH]n12	·	58*	·	·
O=S(=O)(Nc1ccc(-c2ccc3nncn3n2)cc1)c1ccccc1Cl	1	1	2	61*
COc1cc2sc3ccc(C#CC4(O)CCCCC4)cc3c(=O)c2cc1OC	15	0	-5	56*
CCC(C)[C@H](NC(=O)NCc1ccc(S(N)(=O)=O)cc1)C(=O)OC (some centres not stated)	0	0	1	1

Bioassay records as filed in PubChem BioAssay.
